Only some compounds are listed: those with a hit (about 5.7% of all), similar ones and a draw of the others.
D3 ag – activates the human D3 dopamine receptor; P35462; D3R DiscoveRx beta-arrestin cells, luminescence, 90 min; 0.58% of 410,000 active; max activation, %; in the data active = max activation above about 30%; note: 0% is about no effect
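Agonist mode: compounds and dopamine controls were applied to plated cells for 90 min at 37 degrees C after an overnight attachment at 1500 cells/well. Luminescent read-out followed 30 - 60 minutes at room temperature with DiscoveRx detection reagent.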
HEK293 tox – cytotoxicity in counter-screen for GLP-1R inverse agonists. HEK293 cAMP-luciferase reporter cells, luminescence, 24 h. Potency, µM (top dose mostly 38.3 µM), for the others: top-dose activity change, negative = inhibition, actives largely listed as inhibitors. 0.13% of 410,000 active;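 note: loss of luciferase light is scored as toxicity; potency is the fitted concentration of half-maximal effect; % is set by controls: 0 for no effect and ±100 for the full control effect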
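Here, cytotoxicity is scored as loss of luminescence. The MLSMR collection was tested on cells seeded in medium containing 10% Nu serum, with a 24 hr compound exposure preceded by 12 hours of culture.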
GLP1R inv ag – inverse agonists of human GLP-1 receptor; P43220; HEK293 GLP-1R CRE-luciferase, luminescence, 24 h; GLP-1R form is constitutively active; Potency, µM (titrated, usually from 38.3 µM), for the others: at the top dose activity change, negative = inhibition, usual class: inhibitors; 1.6% of 410,000 active; AID 624417; note: potency is the fitted concentration of half-maximal effect; % is set by controls: 0 for no effect and ±100 for the full control effect; nearly all actives have a fitted effect of over 55% in size
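Inverse agonism was detected as reduced cAMP-driven luciferase luminescence after 24 h compound treatment. The cells were HEK293 clones expressing constitutively active human GLP-1R with the reporter. Reporter-only and GPR119 cell lines served as counterscreen controls.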
ClpP mod – qHTS Assay for Activators of ClpP | purified B. subtilis ClpP, FRET peptide cleavage, 20 min | Potency, µM (top dose mostly 57.5 µM), inactives show top-dose activity change, negative = active | 1.9% of 340,000 active | AID 651965, 2013; active = well fitted falling curve with a large enough effect; inconclusive = small, poorly fitted or top-dose-only effect; inactive = no such curve, though single readings can be large or run the other way; note: potency is the fitted concentration of half-maximal effect; the source files actives as falling curves though it sought activators and does not explain the sign; nearly all actives have a fitted effect of over 65% in size
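Buffer: 100 mM Tris/HCl pH8, 100 mM KCl, 0.05% low protease BSA, 2.5% glycerol, 0.01% Tween-20. ClpP 10 microg/mL final; 20 min RT; delta FRET normalized to ADEP and DMSO controls.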
GLP1R ag – GLP-1 receptor (human) agonism. P43220. HEK293 GLP-1R CRE-luciferase, luminescence, 4-6 h; cells express a hypersensitive GLP-1R form. Potency, µM (series often up to 45.6 µM), for inactives: top-dose activation, actives largely listed as activators. 0.007% of 380,000 active. AID 624172; note: potency is the fitted concentration of half-maximal effect; % of control where 0% means no effect
DRD3 antagonist – D3 dopamine receptor (human) antagonism. P35462. D3R cells, DiscoveRx beta-arrestin luminescence, antagonist mode; hits give low values. max response, negative = inhibition, %. 2.5% of 360,000 active. AID 652054; in the data active = max response below about -50%; inconclusive = no clear call, values can overlap the other calls; note: % is set by controls: 0 for no effect and ±100 for the full control effect
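Cells plated overnight at 1500 cells/well, then exposed to library compounds with dopamine controls for 90 minutes at 37 degrees C. DiscoveRx reagent added for 30–60 minutes at room temperature; luminescence read, quantitative HTS format.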
The depositor's hits bear a star; ? = inconclusive; / = not tested or not shown; [ ] = dose if it differs, or a comment. Unless noted, calls come from the whole dose curve; as a rule, active = well fitted curve in the direction sought with a large enough effect; inconclusive = small, poorly fitted or top-dose-only effect, or another doubt; inactive = no such curve, though single readings can be large; an effect the other way counts as inactive or inconclusive.

SMILES	D3 ag	HEK293 tox	GLP1R inv ag	ClpP mod	GLP1R ag	DRD3 antagonist
CCCC(=O)N(C)c1ccc(/C=C2\C=Cc3ccccc32)cc1	/	/	/	-1%	/	/
COC(=O)c1ccccc1NC(=O)c1ccc(-c2nc(COc3ccccc3)c(C)o2)cc1	-16	21%	9%	-7%	/	/
COC(=O)c1cc(OC)c(OC)c(OC)c1NC(=O)c1ccc(S(=O)(=O)N(C)C)cc1	-2	-24%	9%	0%	7%	-88*
C=CCOC1=CS(=O)(=O)N(Cc2ccc(Br)cc2)c2ccc(Br)cc21	42*	2%	?	-2%	-3%	-4
COc1ccc(NC(=O)COCc2cc(-c3cccs3)on2)cc1	-14	0%	-8%	-5%	/	/
O=C(NCCc1ccc(Cl)cc1)c1cccc(S(=O)(=O)N2CCCC2)c1	-1	-2%	-14%	0%	-2%	8
COc1ccc(NC(=O)Cn2c(=O)n(Cc3ccco3)c(=O)c3sc4ccccc4c32)cc1OC	-13	1%	0%	-5%	1%	/
Cc1cc(=O)[nH]c2nnc(SCC(=O)Nc3ccc(OC(F)(F)F)cc3)n12	47*	12%	7%	-6%	/	/
Cc1nc2c(OCCC3CCCCC3)cccn2c1N(C)C(=O)CCC1CCCC1	-16	-3%	?	0%	0%	-67*
CCCCCCCn1c(=O)c(C(=O)OC)c(N)c2ccccc21	26	3%	11µM*	/	17%	14
Cc1nn(-c2ccccc2)c(N2CCCC2)c1/C=N/n1cnc2scc(-c3ccccc3)c2c1=O	-14	-5%	?	226%	7%	-61*
COc1ccccc1NC(=O)C1=C(C)Nc2nc(SC)nn2C1c1ccccc1Cl (configuration not stated)	6	-5%	19%	-2%	2%	/
C[C@H](CO)N1C[C@H](C)[C@@H](CN(C)S(=O)(=O)c2cn(C)cn2)Oc2ccc(NC(=O)Nc3ccccc3)cc2C1=O	0	-2%	5%	0%	-3%	5
O=C(NCc1ccccc1)C(c1ccc(-c2ccccc2)cc1)N1CCN(c2ccccc2F)CC1 (configuration not stated)	-5	7%	3%	-9%	/	-3
COc1ccccc1CNC(=O)c1ccc2nc(C)c(N(C)Cc3ccc(NC(C)=O)cc3)n2c1	2	-8%	8%	1%	7%	-17
CCCC(=O)OCCNC(=O)c1cc2ccccc2oc1=O	-3	17%	19%	18µM*	-1%	-21
Cc1ccc(-c2nc3ccccc3[nH]2)cc1NC(=O)COc1ccccc1[N+](=O)[O-]	1	?	?	-1%	/	/
COc1ccc(CCNc2nc3ccccc3c3nc(-c4cccc(C)c4)nn23)cc1OC	18	8%	1%	-11%	/	/
Cc1ccc(C(C)C)c(OCC(=O)NCC2(N3CCOCC3)CCCCC2)c1	3	2%	?	-1%	/	/
COC(=O)C1CCN(c2csc3ccc(Cl)cc3c2=O)CC1	11	3%	7%	-30%	/	/
Cc1cc(NS(=O)(=O)c2ccc(NC(=O)COc3c(C)ccc(C)c3C)cc2)nc(C)n1	-4	0%	-22%	1%	/	/
CC1=NOC(=O)/C1=C\c1ccc(-c2ccc(Br)cc2)o1	3	?	?	2%	-5%	-6
CCC(C)NC(=O)c1ccccc1NC(=O)C1CCN(S(=O)(=O)Cc2ccccc2)CC1 (configuration not stated)	-4	1%	-2%	-16%	/	/
FC(F)(F)c1cccc(NC(=S)NC(c2ccccc2)c2ccccc2)c1	-28	8%	2.8µM*	-5%	5%	0
COc1ccc(CN2C3CCCC2CC(NC(=O)Nc2cccc(C)c2)C3)cc1 (configuration not stated)	0	-13%	?	0%	5%	-78*
SMILES	D3 ag	HEK293 tox	GLP1R inv ag	ClpP mod	GLP1R ag	DRD3 antagonist
CC1=C(C(=O)Nc2ccc(C)cc2C)C(c2ccccc2F)n2nc(SCC(=O)c3ccc(C)cc3)nc2N1 (configuration not stated)	-7	13%	8%	-5%	/	/
O=C1C(=O)N(C2CCN(C(=O)c3ccccc3F)CC2)CCN1Cc1ccc(F)cc1	8	-11%	1%	0%	/	/
Cc1cccn2c(=O)c(/C=C(\C#N)c3nc4ccccc4s3)c(Oc3ccc(F)cc3)nc12	6	8%	7%	4%	/	/
CCOc1ccc(-c2noc(-c3ccncc3)n2)cc1OCC	5	-1%	42%	-12%	8%	7
CC(C)CCNC(=O)c1ccc2c(c1)nc1n2CCCCC1	-20	1%	6.3µM*	1%	/	/
Brc1ccc2ncnc(NCc3ccccc3)c2c1	7	-11%	1.4µM*	-2%	-23%	-2
O=S(=O)(c1cccc(F)c1)N1CCN(c2ncnc3scc(-c4ccc(F)cc4)c23)CC1	-1	-3%	-11%	25µM*	-2%	1
COCCn1c(SCC(=O)NNC(=O)c2ccccc2)nc2ccccc2c1=O	-4	-8%	-3%	28µM*	9%	0
CCCCC(=O)N(C)c1c(C)nc2ccc(C(=O)NCc3ccccc3OC)cn12	9	4%	-16%	-2%	3%	4
Cc1ccc(C2NC(c3ccc4c(c3)OCO4)=CC(c3cc(Br)ccc3O)N2)cc1 (configuration not stated)	/	/	/	1%	/	/
Cc1noc(C)c1-c1ccc(C(=O)Nc2ccc(C(C)C)cc2)c2occc12	6	-7%	4.5µM*	?	0%	1
CCOc1cccc(/C=C/c2ccc3cccc(O)c3n2)c1OC	-24	11%	?	/	21%	-83*
CCN1C(=O)C(=Cc2cccc(OC)c2Oc2ccc([N+](=O)[O-])cc2[N+](=O)[O-])SC1=S	-27	?	?	/	3%	-70*
CC(=O)c1ccc(S(=O)(=O)N2CCN(C(=O)c3ccc(-n4nc(C)c(Cl)c4C)cc3)CC2)cc1	77*	-12%	1%	-3%	2%	18
COc1ccc(-c2nc(-c3ccc(O)cc3O)cs2)cc1OC	39*	?	9%	/	?	47
O=C(CCC1CCN(Cc2ccccc2)CC1)c1ccc2c(c1)NCCCC2	-24	/	/	/	1%	/
COc1ccc(/C=N/NS(=O)(=O)c2ccc(C)cc2)cc1OC(=O)c1ccccc1	-13	-8%	?	1%	-12%	-10
Cc1ccc(N2C(=O)CSC2c2cccs2)cc1 (configuration not stated)	12	0%	?	-2%	-4%	-57*
CC(=O)OCCNC(=O)c1cc2ccccc2oc1=O	4	-11%	7%	25µM*	0%	-1

Source: PubChem
